# Experimental data published in the supplement of paper PMC8975748.
# Structures can show the parent of a compound that is named as a salt.
# System: Saccharomyces cerevisiae BY4741 SeMeCo community
# Assay: z-score of subpopulation abundance vs DMSO median, subpopulation auxotrophic for HLUM; higher = larger share of this subpopulation than in DMSO controls
# Conditions: 10 µM; 24 h; SM minimal medium; subpopulation (auxotrophy): HLUM
# Method: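 Fluorescent four-plasmid SeMeCo (self-establishing metabolically cooperating S. cerevisiae BY4741 community; plasmids pH-mRuby2, pL-mWasabi, pU-eCFP, pM-TagRFP657) was grown 24 h in minimal SM medium with each Selleck FDA-approved drug at 10 µM in 384-well plates. Cells were fixed and imaged by high-content confocal microscopy. For each auxotrophic subpopulation (and the prototroph), a z-score gives the deviation from the DMSO vehicle-control population median.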
row,Structure (SMILES),z-score of subpopulation abundance
1,C=C1c2cccc(O)c2C(O)=C2C(=O)[C@]3(O)C(O)=C(C(N)=O)C(=O)[C@@H](N(C)C)[C@@H]3[C@@H](O)[C@H]12 [Methacycline HCl],-0.19
2,O=C1OC(CN2CCOCC2)CN1/N=C/c1ccc([N+](=O)[O-])o1 (stereo not given) [Furaltadone HCl],-0.39
3,CCCCOc1cc(C(=O)NCCN(CC)CC)c2ccccc2n1 [Dibucaine HCl],-0.06
4,CCCCc1oc2ccccc2c1C(=O)c1cc(I)c(OCCN(CC)CC)c(I)c1 [Amiodarone HCl],5.2
5,CCN1CC(CCN2CCOCC2)C(c2ccccc2)(c2ccccc2)C1=O (stereo not given) [Doxapram HCl],-0.71
6,CC1(C)S[C@@H]2[C@H](NC(=O)[C@H](N)c3ccccc3)C(=O)N2[C@H]1C(=O)O [Ampicillin Trihydrate],-0.25
7,O=C(NCCN1CCOCC1)c1ccc(Cl)cc1,0.73
8,CCC[S+]([O-])c1ccc2[nH]c(NC(=O)OC)nc2c1 (stereo not given) [Albendazole Oxide],-1.11
9,O=C(N[C@H](CO)[C@H](O)c1ccc([N+](=O)[O-])cc1)C(Cl)Cl [Chloramphenicol],0.45
10,O=C1C(CC[S+]([O-])c2ccccc2)C(=O)N(c2ccccc2)N1c1ccccc1 (racemic) [(+/-)-Sulfinpyrazone],-0.47
11,Nc1nc2[nH]cc(CCc3ccc(C(=O)N[C@@H](CCC(=O)O)C(=O)O)cc3)c2c(=O)[nH]1 [Pemetrexed],-1.01
12,CO/N=C(\C(=O)N[C@@H]1C(=O)N2C(C(=O)O)=CCS[C@H]12)c1csc(N)n1 [Ceftizoxime sodium],-0.48
13,C#CCN(C)Cc1ccccc1 [Pargyline hydrochloride],0.1
14,CCCCCC(=O)O[C@]1(C(C)=O)CC[C@H]2[C@@H]3CCC4=CC(=O)CC[C@]4(C)[C@H]3CC[C@@]21C [Hydroxyprogesterone caproate],0.74
15,CN[C@H]1C(=O)N[C@@H]2Cc3ccc(cc3)Oc3cc4cc(c3O[C@@H]3O[C@H](C(=O)O)[C@@H](O)[C@H](O)[C@H]3NC(=O)CCCCCCCCC(C)C)Oc3ccc(cc3Cl)[C@@H](O)[C@@H]3NC(=O)[C@H](NC(=O)[C@@H]4NC(=O)[C@@H](NC2=O)c2cc(cc(O)c2Cl)Oc2cc1ccc2O)c1ccc(O)c(c1)-c1c(O[C@H]2O[C@H](CO)[C@@H](O)[C@H](O)[C@@H]2O)cc(O)cc1[C@@H](C(=O)NCCCN(C)C)NC3=O [Dalbavancin],0.69
16,O=C(O)C1=C(CSc2nnnn2CS(=O)(=O)O)CS[C@@H]2[C@H](NC(=O)[C@H](O)c3ccccc3)C(=O)N12 [Cefonicid sodium],0.08
17,COc1ccnc(C[S+]([O-])c2nc3cc(-n4cccc4)ccc3[nH]2)c1C (stereo not given) [Ilaprazole],0.68
18,NC(=N\CCCCCC/N=C(N)/N=C(\N)Nc1ccc(Cl)cc1)/N=C(\N)Nc1ccc(Cl)cc1 [Chlorhexidine diacetate],2.97
19,CC(=O)OCC(COC(C)=O)OC(C)=O [Triacetin],-0.48
20,CN[C@@H]1[C@H](O)[C@H](NC)[C@H]2O[C@@]3(O)C(=O)C[C@@H](C)O[C@H]3O[C@@H]2[C@H]1O [Spectinomycin 2HCl],-0.32

row,Structure (SMILES),z-score of subpopulation abundance
1,C[N+](C)(C)CCO.[Cl-] [Choline Chloride],-0.62
2,O=C(c1ccccc1)c1ccc2n1CCC2C(=O)O (stereo not given) [Ketorolac tromethamine salt],-0.11
3,CSCC1CN(/N=C/c2ccc([N+](=O)[O-])o2)C(=O)O1 (stereo not given) [Nifuratel],1.35
4,NC12CC3CC(CC(C3)C1)C2 [Amantadine],-0.31
5,Cn1c([N+](=O)[O-])cnc1COC(N)=O [Ronidazole],-0.24
6,Cc1cc(CC(C)CC(C)(C)C)n(O)c(=O)c1 (stereo not given) [Piroctone Olamine],16.6
7,C#C[C@]1(O)CC[C@H]2[C@@H]3CCC4=CCCC[C@@H]4[C@H]3C(=C)C[C@@]21CC [Desogestrel],-0.48
8,N[C@@H](C(=O)N[C@@H]1C(=O)N2C(C(=O)O)=C(Cl)CS[C@H]12)c1ccccc1 [Cefaclor],0.66
9,CCN[C@@H]1C[C@H](N)[C@@H](O[C@H]2OC(CN)=CC[C@H]2N)[C@H](O)[C@H]1O[C@H]1OC[C@](C)(O)[C@H](NC)[C@H]1O [Netilmicin Sulfate],0.72
10,CC[C@@H]1C(=O)OC[C@@H]1Cc1cncn1C [Pilocarpine HCl],-0.1
11,Oc1c(Br)cc(Br)c2cccnc12 [Broxyquinoline],44.9
12,CC(C)(C)C(=O)C(Oc1ccc(Cl)cc1)n1ccnc1 (stereo not given) [Climbazole],8.88
13,CN(C)CCC=C1c2ccccc2C=Cc2ccccc21 [Cyclobenzaprine HCl],0.14
14,CCCCCCCCc1ccc(CCC(N)(CO)CO)cc1 [Fingolimod],-1.27
15,CC(C(=O)O)c1ccc2c(c1)[nH]c1ccc(Cl)cc12 (stereo not given) [Carprofen],0.18
16,COc1ccnc(C[S+]([O-])c2nc3cc(OC(F)F)ccc3[nH]2)c1OC (stereo not given) [Pantoprazole],0.7
17,COc1cc(NC(C)CCCN)c2ncccc2c1 (stereo not given) [Primaquine Diphosphate],-0.49
18,O=C(O)c1cc(/N=N/c2ccc(O)c(C(=O)O)c2)ccc1O [Olsalazine Sodium],-0.84
19,CCCN1C[C@H](C)[C@@H](O)[C@](C)(O)[C@@H](CC)OC(=O)[C@H](C)[C@@H](O[C@H]2C[C@@](C)(OC)[C@@H](O)[C@H](C)O2)[C@H](C)[C@@H](O[C@@H]2O[C@H](C)C[C@H](N(C)C)[C@H]2O)[C@](C)(O)C[C@H]1C [Gamithromycin],-0.18
20,CCCCCNC(=N)N/N=C/c1c[nH]c2ccc(OC)cc12 [Tegaserod Maleate],1.76
